HSF-1 act: increases HSF-1 driven luciferase reporter signal; NIH3T3-HGL HSF-1 luciferase reporter, MG132, 8 h; 100% = twice DMSO control signal; activation, % at 9 µM; 1.7% of 300,000 active;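 active = mean replicate activation of at least 50% with a set share of replicates each reaching 50%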;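 also: 0% = median of the neutral control wells and 100% = twice that signal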
GAA850 FXN act: frataxin GAA850 promoter activation; HEK293 lucGAA850 FXN promoter luciferase reporter, 24 h; percent of 10 µM SAHA response; activation, % at 6 µM; 0.56% of 360,000 active;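 active = activation above the average of all compounds screened plus 3 SD, cutoff fixed separately per campaign, cut at about 7.5% in these data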;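 also: 0% = DMSO wells and 100% = 10 µM SAHA wells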
HSF1 inhib: HSF1 inhibition; NIH3T3-HGL HSE-luciferase, MG132-induced, luminescence 8 h; active compounds read low; activity change, negative = inhibition, % at 7.5 µM (by protocol); 0.77% of 300,000 active; AID 2098;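 active = more than half of replicate wells show activity change below -50%, luminescence cut by over half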;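 also: luciferase reports HSF-1 transcriptional activity via heat shock element; 0% = median of DMSO wells and -100% = zero luminescence signal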
AHR act: activators of human aryl hydrocarbon receptor | P35869 | AHR-responsive luciferase reporter cells, luminescence | activation, % at 5 µM | 2.5% of 320,000 active; in the data active = activation above about 47%;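 also: 0% = vehicle wells and 100% = reference agonist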
Target sequence (P35869 whole entry, looked up): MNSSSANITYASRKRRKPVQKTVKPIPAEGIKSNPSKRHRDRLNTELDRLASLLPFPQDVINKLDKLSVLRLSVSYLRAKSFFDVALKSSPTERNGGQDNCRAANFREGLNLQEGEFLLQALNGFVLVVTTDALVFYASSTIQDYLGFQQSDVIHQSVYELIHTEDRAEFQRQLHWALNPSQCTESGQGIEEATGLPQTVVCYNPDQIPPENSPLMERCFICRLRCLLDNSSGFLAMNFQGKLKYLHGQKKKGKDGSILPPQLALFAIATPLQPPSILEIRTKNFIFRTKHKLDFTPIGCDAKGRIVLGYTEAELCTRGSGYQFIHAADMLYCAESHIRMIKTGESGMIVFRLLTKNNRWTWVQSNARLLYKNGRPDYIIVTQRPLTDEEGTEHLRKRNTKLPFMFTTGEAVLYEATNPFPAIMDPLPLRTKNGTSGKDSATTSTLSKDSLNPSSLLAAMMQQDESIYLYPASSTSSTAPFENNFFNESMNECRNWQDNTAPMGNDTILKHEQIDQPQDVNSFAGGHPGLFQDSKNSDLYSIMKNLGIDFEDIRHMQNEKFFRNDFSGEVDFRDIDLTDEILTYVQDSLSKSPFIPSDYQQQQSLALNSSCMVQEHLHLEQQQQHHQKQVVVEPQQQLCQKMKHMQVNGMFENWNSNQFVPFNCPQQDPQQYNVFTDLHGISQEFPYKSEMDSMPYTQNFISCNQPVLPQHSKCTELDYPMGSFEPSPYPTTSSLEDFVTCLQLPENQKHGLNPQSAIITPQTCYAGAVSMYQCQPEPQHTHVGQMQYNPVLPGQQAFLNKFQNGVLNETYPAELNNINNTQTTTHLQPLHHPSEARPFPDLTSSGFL
* = called active by the depositor; · = no result given. An excerpt weighted towards active compounds, which were near 4.6% of everything screened.

SMILES	HSF-1 act	GAA850 FXN act	HSF1 inhib	AHR act
Nc1nnc(SCC(=O)c2cccc([N+](=O)[O-])c2)s1	10	0	5	6
Nc1cccn2c(-c3ccc(Cl)cc3)cnc12	22	6	5	70*
Cc1ccc(-c2nc(-c3ccccn3)no2)cc1	-80	-14	-78*	-14
O=C(c1ccc(COc2ccc(Cl)cc2)cc1)N1CCCCC1	54*	5	29	9
COc1ccccc1C1C=C(c2ccc(C)cc2)Nc2nnnn21 (configuration not stated)	-6	2	-1	54*
O=[N+]([O-])c1cc(C=Nc2ccc3ccccc3c2)ccc1Br	-5	2	3	68*
COc1cc(NC(=O)COC(=O)c2ccc(C)c(S(=O)(=O)N3CCCCC3)c2)c(C)cc1[N+](=O)[O-]	64*	0	21	20
CCOC(=O)c1c(NCCN(C)C)c2ccccc2[nH]c1=O	16	-1	-6	2
Cc1ccc(NC(=O)c2sc(Cl)nc2-c2ccccc2)cc1C	61*	0	26	6
Cc1ccc(C(C)C)c(Oc2nnnn2-c2ccccc2)c1	-6	2	7	1
O=S(=O)(NCCSCc1ccc(Cl)c(Cl)c1)c1ccc2c(c1)OCCO2	-6	2	-2	4
Cc1ccccc1/C=N/NC(=O)c1sccc1C	55*	2	37	28
COC(=O)c1c(-c2ccccc2)csc1NC(=O)C1CC=CCC1C(=O)O (configuration not stated)	-31	1	-17	-2
COc1ccc(NC(=S)NC(=O)/C=C/c2ccco2)c(OC)c1	9	0	5	68*
O=C(NCc1ccc2c(c1)OCO2)C(=O)NCC1OCCN1S(=O)(=O)c1ccc(Br)cc1 (configuration not stated)	9	-2	1	4
NS(=O)(=O)c1ccc(N2N=C(c3ccccc3)CC2c2cccc(Cl)c2)cc1 (configuration not stated)	·	-1	·	·
CC(C)(C)CC(=O)NC(=S)N1CCCCCC1	16	0	-2	1
O=C(Cn1c(=O)c2cccn2c2cccnc21)NCCCN1CCN(c2ccc(F)cc2)CC1	0	-1	8	2
CC(OC(=O)/C=C/c1ccc2ccccc2n1)C(=O)N(C)c1ccccc1 (configuration not stated)	·	1	·	6
COc1ccc(-c2sc3ccc(N4CCOCC4)cc3c2C#CC(C)(C)O)cc1	·	3	·	49*
CCn1c(NC(=O)c2ccccc2)nc2ccccc21	15	1	8	45
CCOc1ccc(/C=N/N(C)c2ccccc2)cc1OC	73*	6	51	10
O=[N+]([O-])c1ccc(S(=O)(=O)N2CCSC2c2ccco2)cc1 (configuration not stated)	51*	-1	19	5
O=C(NCCC1=CCCCC1)C1CCCN(S(=O)(=O)c2cccc3cccnc23)C1 (configuration not stated)	-24	-1	-11	5
COc1cc(C(=O)NCc2cccc(Cl)c2)ccc1OCC(=O)N1CCOCC1	5	1	3	-2
SMILES	HSF-1 act	GAA850 FXN act	HSF1 inhib	AHR act
O=C(Cc1ccc(S(=O)(=O)N2CCOCC2)s1)Nc1cc(Cl)ccc1Cl	·	-1	·	92*
COc1ccc(Cc2nnc(NS(=O)(=O)c3ccc(NC(C)=O)cc3)s2)cc1	-10	2	-6	1
Cc1ccc(S(=O)(=O)N2c3ccccc3NC(=O)C2CC(=O)Nc2ccccc2)cc1 (configuration not stated)	-6	1	-1	64*
Cn1c(C(=O)c2ccccc2[N+](=O)[O-])nc2ccccc21	-2	1	0	48*
Cc1ccc(C(=O)CSc2ccccn2)cc1	53*	7	31	-3
O=C(N/N=C/c1ccc(-c2ccccc2[N+](=O)[O-])o1)[C@H]1C[C@@H]1c1ccccc1	41	0	25	69*
O=C(Nc1nc2c(Cl)ccc(Cl)c2s1)C1CC1	9	1	7	27
O=C(Nc1ccccc1-c1nc2ccccc2s1)C1=COCCO1	31	1	7	93*
Cc1ccc(/C=N/N(Cc2ccccc2)c2ccccc2)o1	106*	3	60	13
COc1ccc(C(=O)Nc2nc3ccccc3[nH]2)cc1OC	34	1	9	23
COc1ccc(Nc2nc(-c3c[nH]c4ccccc34)cs2)cc1	30	8	0	76*
COc1cc(C=O)ccc1OCc1ccccc1Br	20	3	11	12
O=C(CCNC(=O)Cn1ccc2ccccc2c1=O)NCCN1CCN(c2ccccc2F)CC1	-15	0	-7	1
CCCOc1ccc(CSCCNC(=S)Nc2ccccc2)cc1	19	-2	-2	90*
c1ccc2c(c1)ncc1cccn12	-12	1	-2	11
C=CCOc1ccc(CNn2cn[nH]c2=S)cc1OCC	-6	1	-8	1
COc1cc(NC(=S)NCc2cccs2)cc(OC)c1	4	1	2	15
O=P(O)(O)C(O)C(F)(F)C(F)(F)C(F)(F)C(F)F (configuration not stated)	10	1	-18	-4
CC(=O)N1CCC(=NNc2nc3ccccc3[nH]2)CC1	-10	5	-14	63*
O=C(N/N=C/c1ccc2c(c1)OCO2)c1cccs1	37	7	18	97*
O=C(/C=C/NNC(=O)c1ccccc1)c1ccc(Br)cc1	60*	1	24	3
CS(=O)(=O)N(CC(=O)Nc1ccc(CC#N)cc1)c1ccc(C23CC4CC(CC(C4)C2)C3)cc1	60*	11*	48	15
COc1ccc(C(=O)N(C)Cc2nc3ccccc3c(=O)[nH]2)cc1S(=O)(=O)N1CCCC1	·	1	·	7
CCc1nc2ccc(C(=O)N3CCN(c4ccc([N+](=O)[O-])cc4)CC3)cc2nc1CC	60*	0	24	2
C/C(CC(=O)Nc1ccc(Cl)c(C(F)(F)F)c1)=N\NC(=O)c1ccccc1O	23	5	14	35
SMILES	HSF-1 act	GAA850 FXN act	HSF1 inhib	AHR act
O=C(CSC(=S)N1CCCCC1)Nc1ncc2c(n1)CC(c1ccco1)CC2=O (configuration not stated)	9	2	2	-3
Cc1cc(C)n2nc(C(=O)Nc3nccs3)nc2n1	21	3	5	28
CCOc1ccccc1CSc1nc2ccccc2[nH]1	13	-1	12	54*
Cc1cc(C)n2c(=O)c3ccc(Cl)cc3nc2c1C#N	20	0	0	28
C/C(CC(=O)Nc1ccc(C)c(Cl)c1)=N\NC(=O)Cc1cnc(N)s1	61*	0	27	11
O=C(CCNS(=O)(=O)c1ccc(OC(F)(F)F)cc1)N1CCCC1	·	-1	·	·
CSc1ccccc1NC(=O)C1=CC(c2ccc(C)cc2)=NS(=O)(=O)N1C	-65	-1	-56*	12
Cc1ccccc1CC(=O)NC1CCCc2ccccc21 (configuration not stated)	65*	1	37	22
Cc1ccc(O)c(C(=O)c2cnc3c(c2)CN(C)C(=O)N3)c1	73*	-8	61	6
